# From PubChem BioAssay (NCATS)
# Results filed as inconclusive are left out. Entries that show only a call come without a potency. Calls of active or inactive are those of the source. Unless noted, calls come from the whole dose curve; as a rule, active = well fitted curve in the direction sought with a large enough effect; inconclusive = small, poorly fitted or top-dose-only effect, or another doubt; inactive = no such curve, though single readings can be large; an effect the other way counts as inactive or inconclusive.
# Key:
# [1] = Cell Viability - LYMP2-006 (AID 978);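 note: cells exposed to compound for 24 hours; nearly all actives have a fitted effect of over 60% in size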
# Method in brief: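 Concentration-dependent loss of intracellular ATP in a human lymphoblastoid line after 24 hr treatment at 37 C was measured by CellTiter-Glo luminescence, with AC50 values obtained from standard Hill-equation modelling.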
# [2] = Cell Viability - LYMP2-007 (AID 979);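 note: cells exposed to compound for 24 h before reading; nearly all actives have a fitted effect of over 60% in size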
# Method in brief: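 Acute toxicity is scored as a concentration-dependent fall in intracellular ATP in human lymphoblastoid cells treated 24 hr at 37 C, measured by luciferase luminescence; Hill-equation modelling yields AC50.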
# [3] = Cell Viability - LYMP2-008 (AID 980);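 note: cells exposed to compound for 24 h at 37 °C; nearly all actives have a fitted effect of over 60% in size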
# Method in brief: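 Acute cytotoxicity is scored as concentration-dependent loss of cellular ATP in a human lymphoblastoid line after 24 hr treatment at 37 C. ATP is quantified by luciferase luminescence.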
# [4] = Cell Viability - LYMP2-010 (AID 981);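 note: cells exposed to compound for 24 hours at 37 °C; nearly all actives have a fitted effect of over 55% in size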
# Method in brief: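 Acute toxicity is scored as a concentration-dependent loss of cellular ATP in human lymphoblastoid cells after 24 hr compound exposure in complete medium. Tetraoctylammonium bromide is the positive control.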
# [5] = Cell Viability - LYMP2-012 (AID 982);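 note: cellular ATP by luciferase luminescence where a drop means cytotoxicity; cells exposed to compound for one day before reading; nearly all actives have a fitted effect of over 55% in size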
# [6] = Cell Viability - LYMP2-014 (AID 983);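 note: cells exposed to compound for 24 h at 37 °C; nearly all actives have a fitted effect of over 50% in size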
# Method in brief: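 Decrease in intracellular ATP after 24 hr treatment at 37 C, measured by luciferase luminescence, indicated cytotoxicity. Concentration-response data were fitted with the standard Hill equation to give AC50.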
# [7] = Cell Viability - LYMP2-016 (AID 984);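 note: cells exposed to compound for 24 hours at 37 °C; nearly all actives have a fitted effect of over 55% in size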
# Method in brief: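 Acute toxicity in a Coriell human lymphoblastoid line is scored as loss of intracellular ATP over 24 h of treatment in complete medium. CellTiter-Glo signal is fitted across concentrations with the Hill equation to give AC50.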
# [8] = Cell Viability - LYMP2-018 (AID 985); note: nearly all actives have a fitted effect of over 50% in size
# Method in brief: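 Acute cytotoxicity is scored as a concentration-dependent drop in intracellular ATP after 24 hr exposure of the lymphoblastoid line in complete culture medium, measured by luciferase luminescence. Potency is expressed as AC50 from Hill modelling.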
# [9] = Cell Viability - LYMP2-020 (AID 986);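 note: cells exposed to compound for 24 h at 37 °C; nearly all actives have a fitted effect of over 55% in size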
# Method in brief: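 Acute cytotoxicity in a human lymphoblastoid line is scored as a concentration-dependent fall in cellular ATP after 24 hr at 37 C in complete medium. The positive control is tetraoctylammonium bromide, and potency is given as Hill-fit AC50.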
# [10] = Cell Viability - LYMP2-022 (AID 987); note: nearly all actives have a fitted effect of over 55% in size
# Method in brief: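 Acute toxicity in a human lymphoblastoid line is scored as decreased intracellular ATP after 24 hr compound treatment at 37 C. ATP is measured by CellTiter-Glo luminescence; curves are fitted with the Hill equation to give AC50.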
# [11] = Cell Viability - LYMP2-024 (AID 988); note: nearly all actives have a fitted effect of over 60% in size
# Method in brief: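 Acute toxicity is measured as concentration-dependent loss of intracellular ATP in a human lymphoblastoid line treated 24 hours at 37 C. Luciferase luminescence quantifies ATP; AC50 values come from standard Hill-equation modelling.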
# [12] = Cell Viability - LYMP2-026 (AID 989);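 note: cells exposed to compound for 24 h at 37 °C; nearly all actives have a fitted effect of over 50% in size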
# Method in brief: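 Concentration-dependent loss of intracellular ATP in human lymphoblastoid cells after 24 hr at 37 C, quantified by luciferase luminescence. AC50 derived from standard Hill equation.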
# [13] = Cell Viability - LYMP1-002 - Assay at 24 hr (AID 993)
# Method in brief: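 qHTS, LYMP1-002 lymphoblastoid, 24 h cpd, 37 C, CellTiter-Glo ATP luminescence; AC50 via Hill eq.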
# [14] = Cell Viability - LYMP1-002 - Assay at 40 hr (AID 994); note: nearly all actives have a fitted effect of over 60% in size
# Method in brief: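 Viability in the human lymphoblastoid line was measured as intracellular ATP via CellTiter-Glo after 40 hr compound exposure. Tetraoctylammonium bromide served as positive control.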
# [15] = qHTS Assay for Lipid Storage Modulators (AID 1519; calls by dose curve); settings: Drosophila S3 cells, BODIPY lipid droplet/cell ratio, laser cytometry, cells loaded with oleic acid
# Method in brief: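 Cells seeded at 5,000 per well were treated with compounds over a concentration series and loaded with oleic acid (400 uM, as added). Lipid droplet fluorescence (488 nm excitation, 500-530 nm channel) was read by laser-scanning cytometry and normalized to 20 uM Triacsin C.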
# [16] = qHTS Assay for Identification of Small Molecule Inducers of Hypoxia Response (AID 2120; active = well fitted curve in the direction sought with a large enough effect in the signal ratio, with a control signal flat, not every such curve was filed as active; the % refers to the signal ratio)
# Method in brief: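 Induction of beta-lactamase reporter activity was measured in CellSensor HRE-bla ME-180 cells after 17 h compound treatment at 37 degrees C, using CCF4 substrate and the 460nm/530nm emission ratio to derive AC50 values.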
# [17] = biological target: Estrogen receptor (Homo sapiens) (UniProt P03372); assay: qHTS assay for small molecule antagonists of estrogen receptor alpha signaling (AID 588513; active = well fitted curve in the direction sought with a large enough effect in the signal ratio, with a control signal flat, not every such curve was filed as active; the % refers to the signal ratio)
# Method in brief: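 Cells were plated at 5000/well and incubated 4 h at 37 C. Compounds were added as 1:2 dilution series, duplicates. 17-beta-estradiol (0.5nM final) was added for 18 h before CCF4 detection.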
# [18] = qHTS assay for small molecule antagonists of peroxisome proliferator-activated receptor delta signaling (AID 588535; active = well fitted inhibition curve with a large enough effect in the signal ratio, with a control signal flat, not every such curve was filed as active; the % refers to the signal ratio;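 for max response: cells co-treated with a PPAR-delta agonist as stimulator during compound exposure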); settings: HEK293T PPARd-UAS-bla, beta-lactamase FRET ratio, 18 h; 460 nm channel
# Method in brief: (§1)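 Cell-based beta-lactamase assay in antagonist mode: 4000 HEK293T PPAR-delta-UAS-bla cells per well, 5 hr preincubation then 18 hr compound incubation at 37 C. IC50 obtained by Hill equation fitting.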
# [19] = biological target: Peroxisome proliferator-activated receptor delta (Homo sapiens) (UniProt Q03181); assay: as above
# Method in brief: as §1
# [20] = biological target: Peroxisome proliferator-activated receptor gamma (Homo sapiens) (UniProt P37231); assay: qHTS assay for small molecule agonists of peroxisome proliferator-activated receptor gamma signaling (AID 588536; active = well fitted curve in the direction sought with a large enough effect in the signal ratio, with a control signal flat, not every such curve was filed as active; the % refers to the signal ratio)
# Method in brief: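 HEK293 UAS-bla reporter line, 1% charcoal/dextran FBS; titration, 16 h, 37 C; CCF4 loading 2 h RT; fluorescence 460/530 nm. Normalized to rosiglitazone 2 uM = 100%, DMSO = 0%.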
# [21] = qHTS assay for small molecule agonists of retinoid X receptor alpha signaling (AID 588544; calls by dose curve); settings: HEK293T RXRa-UAS-bla, beta-lactamase reporter, 18 h; 530 nm emission
# [22] = biological target: Retinoic acid receptor RXR-alpha (Homo sapiens) (UniProt P19793); assay: as above
# [23] = biological target: Thyroid hormone receptor beta (Homo sapiens) (UniProt P10828); assay: qHTS assay for small molecule agonists of thyroid hormone receptor beta signaling (AID 588545; calls by dose curve)
# Method in brief: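 Efficacy and EC50 values derive from Hill fits of qHTS titration data, normalized to 10 nM T3 and DMSO-only wells. HEK 293 reporter cells were stimulated for 18 hrs at 37 C, with beta-lactamase activity measured by CCF4 fluorescence.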
# [24] = qHTS assay for small molecule antagonists of retinoid X receptor alpha signaling (AID 588546; active = well fitted inhibition curve with a large enough effect in the signal ratio, with a control signal flat, not every such curve was filed as active; the % refers to the signal ratio;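 note: cells stimulated with 9-cis-retinoic acid as agonist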); settings: HEK293T RXRa-UAS-bla, beta-lactamase ratio, antagonist mode; measured here: W530 green channel, cytotoxicity proxy
# Method in brief: (§2)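 Beta-lactamase reporter inhibition, read as CCF4 fluorescence ratio (ex 405, em 460/530 nm) after 2 h at RT. HEK293T UAS-bla cells, 2500/well, were stimulated with 9-cis-RA at 500 or 100 nM final alongside test compound for 18 h at 37 C.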
# [25] = biological target: Retinoic acid receptor RXR-alpha (Homo sapiens) (UniProt P19793); assay: as above; settings: HEK293T RXRa-UAS-bla, beta-lactamase ratio, antagonist mode
# Method in brief: as §2
# [26] = biological target: Thyroid hormone receptor beta (Homo sapiens) (UniProt P10828); assay: qHTS assay for small molecule antagonists of thyroid hormone receptor beta signaling (AID 588547; active = well fitted inhibition curve with a large enough effect in the signal ratio, with a control signal flat, not every such curve was filed as active; the % refers to the signal ratio;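 note: cells stimulated with 0.4 nM T3 agonist during compound exposure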); settings: TR-UAS-bla HEK293, beta-lactamase ratio, antagonist mode, 18 h
# Method in brief: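 Inhibition of T3-driven (0.4nM final) beta-lactamase reporter activity was measured over 0.59 nM to 92 uM compound after 18 h at 37 C. The cells were GripTite HEK293 TR-UAS-bla in charcoal/dextran-stripped serum, with CCF4 ratio read-out and IC50 from Hill fits.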
# [27] = biological target: Voltage-gated inwardly rectifying potassium channel KCNH2 (Homo sapiens) (UniProt Q12809); assay: qHTS Assay for Small Molecule Inhibitors of the Human hERG Channel Activity (AID 588834);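 note: top concentration of the series differs between compounds; lower thallium flux fluorescence means stronger hERG block; nearly all actives have a fitted effect of over 50% in size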
# Method in brief: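 Measured: FluxOR fluorescence after thallium stimulation in U2OS cells transduced with hERG by baculovirus. Compounds pre-incubated around 10 min; medium Opti-MEM with 2% FCS. AC50 from Hill equation.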
# [28] = qHTS assay for small molecule activators of the p53 signaling pathway (AID 651743; active = well fitted activation curve with a large enough effect in the signal ratio, not every such curve was filed as active; the % refers to the signal ratio); settings: HCT-116 p53RE-bla, beta-lactamase FRET ratio, 16 h; activation: stronger effect = higher value
# Method in brief: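 Screen for p53 pathway agonists uses stably transfected p53RE-bla HCT-116 cells, 4,000 per well, treated 16 h at 37 C with compounds in DMSO.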
# [29] = qHTS assay for small molecule activators of the nuclear factor-kappa B (NF-kB) signaling pathway (AID 651749; active = well fitted activation curve with a large enough effect in the signal ratio; the % refers to the signal ratio); settings: NF-kB-bla ME-180 cells, beta-lactamase FRET ratio, 16 h; stronger effect = higher value
# Method in brief: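 Stably transfected ME-180 line; NF-kB response element upstream of beta-lactamase. Treatment: compound or DMSO, 16 hr. Detection: fluorescent FRET substrate.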
# [30] = qHTS assay for small molecule disruptors of the mitochondrial membrane potential - 1 hr assay (AID 651754; calls by dose curve; note: potency is the fitted concentration of half-maximal effect; nearly all actives have a fitted effect of over 35% in size)
# Method in brief: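 Steps: seed HepG2 cells and let attach overnight; pin-transfer compound or vehicle; incubate 1 hr at 37C; add Mito-MPS dye for 30 min; read two-channel fluorescence for monomer and aggregate forms.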
# [31] = qHTS assay for small molecule disruptors of the mitochondrial membrane potential - 5 hr assay (AID 651755; calls by dose curve; note: potency is the fitted concentration of half-maximal effect; nearly all actives have a fitted effect of over 40% in size)
# Method in brief: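 HepG2, 2,000 cells/well, overnight attach; cpd or DMSO 5 hr, 37C/5% CO2; Mito-MPS 30 min 37C; fluor 490/535 + 540/590 nm.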
# [32] = biological target: Tumor necrosis factor (Homo sapiens) (UniProt P01375); assay: qHTS assay to identify small molecules that stimulate Tumor Necrosis Factor-alpha (TNF-alpha) secretion (AID 651757; active = well fitted curve in the direction sought with a large enough effect in the signal ratio; the % refers to the signal ratio)
# Method in brief: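 Secreted TNF-alpha from compound-treated THP-1 cells (17 hrs, 37 C) was quantified with a homogeneous time-resolved fluorescence antibody assay.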
# [33] = qHTS assay for environmental chemicals that activate the Aryl hydrocarbon Receptor (AhR) signaling pathway (AID 651777); settings: 1A2-DRE human hepatoma cells, luciferase, 24 h; activation: stronger effect = higher value; note: potency is the fitted concentration of half-maximal effect; nearly all actives have a fitted effect of over 15% in size
# Method in brief: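 Concentration–response screening used 1,200 1A2-DRE cells per well, 24 hr compound exposure (37 C, 5% CO2), and One-Glo luminescence as the AhR-driven CYP1A2 reporter signal.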
# [34] = biological target: Peroxisome proliferator-activated receptor alpha (Homo sapiens) (UniProt Q07869); assay: qHTS assay for small molecule agonists of the peroxisome proliferator-activated receptor alpha (PPARalpha) signaling pathway (AID 651778); settings: PathHunter PPARalpha complementation, chemiluminescence, 6 h; stronger effect = higher value
# Method in brief: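 Chemiluminescence from complemented enzyme reported PPARalpha activation in cells after 6 hr of compound treatment at 37 C. The detection reagent was incubated for 60 min at room temperature, and compounds were scored as agonists.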
# [35] = biological target: Nuclear receptor ROR-gamma (Homo sapiens) (UniProt P51449); assay: qHTS assay for small molecule antagonists of the retinoid-related orphan receptor gamma (ROR-gamma) signaling pathway (AID 651802)
# Method in brief: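 Antagonism is scored as a fall in luminescence from a RORE-luciferase reporter in CHO cells expressing ROR under a TET-inducible promoter, measured 16hr after doxycycline induction in the presence of compound.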
# [36] = qHTS assay for small molecule antagonists of the retinoid-related orphan receptor gamma (ROR-gamma) signaling pathway - cell viability counter screen (AID 720652; active = well fitted curve in the direction sought with a large enough effect in the repeat runs; an effect the other way counts as inactive or inconclusive;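 note: CHO reporter cells with doxycycline-induced ROR-gamma expression; compound exposure lasted 16 hr before ATP read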)
# Method in brief: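 Cytotoxicity is quantified via intracellular ATP (CellTiter-Glo luminescence) in doxycycline-induced CHO ROR response element-luciferase reporter cells treated with compound for 16 hr at 37 C, 5% CO2.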
# [37] = qHTS assay for small molecule agonists of the antioxidant response element (ARE) signaling pathway measured by Nrf2-dependant transcriptional activity - cell viability counter screen (AID 720653; active = well fitted curve in the direction sought with a large enough effect in the repeat runs; an effect the other way counts as inactive or inconclusive); settings: ARE-bla HepG2 viability, CellTiter-Glo ATP luminescence, 16 h; stronger effect = lower value
# Method in brief: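 Cytotoxicity counter screen: intracellular ATP quantified by CellTiter-Glo luminescence in the same ARE-bla HepG2 plates, after 16 h compound exposure and a 2 h beta-lactamase substrate step.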
# [38] = qHTS assay for cell viability of HEK293 cells (AID 743288); settings: ATP luminescence (CellTiter-Glo), 18 h, stronger effect = lower value; note: nearly all actives have a fitted effect of over 50% in size
# Method in brief: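 The Tox21 protocol used parental HEK293 cells treated for 18 h at 37 C with compounds delivered by pintool; ATP-coupled luminescence after 30 min at room temperature gave viability.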
# [39] = qHTS assay for cell viability of the p53RE-bla HCT-116 cell line (AID 743292); note: nearly all actives have a fitted effect of over 55% in size
# Method in brief: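 Compound-exposed HCT-116 (p53RE-bla) cells, 4,000 per well, were kept 16 h at 37 C following a 5 h preincubation. Cell number was estimated from total ATP by CellTiter-Glo luminescence read after 30 min at room temperature.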
# [40] = biological target: Calcium and integrin-binding protein 1 (Homo sapiens) (UniProt Q99828); assay: Primary qHTS for Identification of Calcium Integrin Binding Protein 1 (CIB1) Competitor (AID 1508620);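 note: GST tagged CIB1 binding a fluorescein labelled alphaIIb integrin peptide tracer; top concentration of the series differs between compounds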
# Method in brief: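 CIB1-GST (1 uM final) and compound incubated 15 min at room temperature before adding FITC-alphaIIb peptide tracer (100 nM final). Competition for binding read by fluorescence polarization (ex 480, em 540) after another 15 min at room temperature.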
# Thyroid hormone receptor beta (Homo sapiens), sequence (P10828 whole entry, looked up): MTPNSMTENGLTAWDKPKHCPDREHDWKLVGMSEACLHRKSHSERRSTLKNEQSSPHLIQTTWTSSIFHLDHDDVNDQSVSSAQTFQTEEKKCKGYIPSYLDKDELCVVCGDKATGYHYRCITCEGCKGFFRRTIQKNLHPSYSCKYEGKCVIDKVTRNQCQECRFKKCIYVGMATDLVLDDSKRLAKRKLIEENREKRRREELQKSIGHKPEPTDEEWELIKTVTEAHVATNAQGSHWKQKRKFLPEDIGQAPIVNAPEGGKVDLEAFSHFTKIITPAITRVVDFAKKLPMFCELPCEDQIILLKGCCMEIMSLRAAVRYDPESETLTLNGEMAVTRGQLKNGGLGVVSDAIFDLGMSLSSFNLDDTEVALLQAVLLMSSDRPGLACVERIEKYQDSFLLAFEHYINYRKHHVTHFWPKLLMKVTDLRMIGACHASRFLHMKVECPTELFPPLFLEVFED
# Retinoic acid receptor RXR-alpha (Homo sapiens), sequence (P19793 whole entry, looked up): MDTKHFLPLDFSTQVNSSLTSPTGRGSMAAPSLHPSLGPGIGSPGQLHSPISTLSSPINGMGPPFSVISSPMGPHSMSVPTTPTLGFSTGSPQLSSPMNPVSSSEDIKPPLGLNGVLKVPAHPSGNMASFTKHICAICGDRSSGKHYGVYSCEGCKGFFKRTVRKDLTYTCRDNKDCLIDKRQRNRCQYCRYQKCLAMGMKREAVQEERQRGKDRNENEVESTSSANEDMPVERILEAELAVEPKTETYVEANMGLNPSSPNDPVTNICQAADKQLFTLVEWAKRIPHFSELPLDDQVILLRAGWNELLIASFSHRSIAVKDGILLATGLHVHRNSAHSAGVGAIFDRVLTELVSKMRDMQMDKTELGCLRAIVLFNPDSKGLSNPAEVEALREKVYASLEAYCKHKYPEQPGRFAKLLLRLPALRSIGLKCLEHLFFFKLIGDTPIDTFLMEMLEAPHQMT
# Voltage-gated inwardly rectifying potassium channel KCNH2 (Homo sapiens), sequence (Q12809 whole entry, looked up): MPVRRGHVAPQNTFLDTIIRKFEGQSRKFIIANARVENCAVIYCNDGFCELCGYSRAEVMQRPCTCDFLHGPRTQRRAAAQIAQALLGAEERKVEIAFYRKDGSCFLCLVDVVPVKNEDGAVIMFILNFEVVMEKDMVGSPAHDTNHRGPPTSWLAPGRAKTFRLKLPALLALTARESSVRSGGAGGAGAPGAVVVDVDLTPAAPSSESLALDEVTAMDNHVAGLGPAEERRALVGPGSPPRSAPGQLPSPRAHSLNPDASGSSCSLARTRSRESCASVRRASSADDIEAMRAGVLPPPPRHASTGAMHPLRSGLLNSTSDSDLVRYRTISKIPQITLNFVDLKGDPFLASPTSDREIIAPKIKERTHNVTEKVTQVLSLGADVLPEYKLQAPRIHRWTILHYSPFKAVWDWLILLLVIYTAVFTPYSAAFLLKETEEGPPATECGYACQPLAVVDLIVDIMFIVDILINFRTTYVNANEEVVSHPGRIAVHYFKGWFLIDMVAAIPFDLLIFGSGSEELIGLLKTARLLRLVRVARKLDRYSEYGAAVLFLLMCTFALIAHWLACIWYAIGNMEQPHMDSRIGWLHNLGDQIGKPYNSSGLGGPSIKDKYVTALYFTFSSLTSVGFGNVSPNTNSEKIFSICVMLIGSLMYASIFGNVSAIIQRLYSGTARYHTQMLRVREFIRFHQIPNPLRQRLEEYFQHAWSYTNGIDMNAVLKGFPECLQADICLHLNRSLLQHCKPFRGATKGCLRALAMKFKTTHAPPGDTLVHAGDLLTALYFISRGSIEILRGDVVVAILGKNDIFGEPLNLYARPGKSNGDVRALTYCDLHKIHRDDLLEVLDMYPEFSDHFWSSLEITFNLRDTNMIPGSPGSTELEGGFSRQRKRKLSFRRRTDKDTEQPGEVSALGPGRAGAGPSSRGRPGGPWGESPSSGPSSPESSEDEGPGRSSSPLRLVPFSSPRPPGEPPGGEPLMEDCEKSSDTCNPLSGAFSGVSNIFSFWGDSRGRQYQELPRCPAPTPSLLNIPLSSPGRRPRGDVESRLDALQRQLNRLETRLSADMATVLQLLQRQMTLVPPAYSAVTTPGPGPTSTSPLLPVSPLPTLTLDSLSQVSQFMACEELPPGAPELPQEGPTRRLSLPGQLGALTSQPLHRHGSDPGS
# Peroxisome proliferator-activated receptor delta (Homo sapiens), sequence (Q03181 whole entry, looked up): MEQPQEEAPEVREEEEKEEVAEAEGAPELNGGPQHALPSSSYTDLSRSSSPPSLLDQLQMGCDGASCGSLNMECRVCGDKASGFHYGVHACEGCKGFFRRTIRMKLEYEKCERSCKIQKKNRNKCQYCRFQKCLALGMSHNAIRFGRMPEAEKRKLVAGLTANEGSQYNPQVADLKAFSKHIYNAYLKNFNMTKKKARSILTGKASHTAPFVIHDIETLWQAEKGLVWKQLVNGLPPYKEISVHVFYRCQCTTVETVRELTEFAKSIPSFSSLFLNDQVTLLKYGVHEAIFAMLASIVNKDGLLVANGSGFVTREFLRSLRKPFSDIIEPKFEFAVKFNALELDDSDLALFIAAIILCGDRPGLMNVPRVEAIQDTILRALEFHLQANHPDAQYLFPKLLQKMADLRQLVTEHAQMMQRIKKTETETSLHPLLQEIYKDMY
# Nuclear receptor ROR-gamma (Homo sapiens), sequence (P51449 whole entry, looked up): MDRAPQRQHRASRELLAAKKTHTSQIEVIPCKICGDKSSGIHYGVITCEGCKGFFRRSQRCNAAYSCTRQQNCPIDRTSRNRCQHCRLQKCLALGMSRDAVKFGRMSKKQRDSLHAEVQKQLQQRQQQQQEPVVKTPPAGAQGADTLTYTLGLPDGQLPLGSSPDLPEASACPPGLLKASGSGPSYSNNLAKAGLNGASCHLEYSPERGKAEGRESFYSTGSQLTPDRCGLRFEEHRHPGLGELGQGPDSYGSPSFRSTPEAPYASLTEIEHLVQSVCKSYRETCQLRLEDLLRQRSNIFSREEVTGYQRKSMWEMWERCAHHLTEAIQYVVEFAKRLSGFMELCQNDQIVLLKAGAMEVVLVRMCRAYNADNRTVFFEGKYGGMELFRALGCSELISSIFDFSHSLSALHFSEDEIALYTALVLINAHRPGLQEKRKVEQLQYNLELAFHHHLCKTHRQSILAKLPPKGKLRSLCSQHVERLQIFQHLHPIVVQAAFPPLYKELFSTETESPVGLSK
# Estrogen receptor (Homo sapiens), sequence (P03372 whole entry, looked up): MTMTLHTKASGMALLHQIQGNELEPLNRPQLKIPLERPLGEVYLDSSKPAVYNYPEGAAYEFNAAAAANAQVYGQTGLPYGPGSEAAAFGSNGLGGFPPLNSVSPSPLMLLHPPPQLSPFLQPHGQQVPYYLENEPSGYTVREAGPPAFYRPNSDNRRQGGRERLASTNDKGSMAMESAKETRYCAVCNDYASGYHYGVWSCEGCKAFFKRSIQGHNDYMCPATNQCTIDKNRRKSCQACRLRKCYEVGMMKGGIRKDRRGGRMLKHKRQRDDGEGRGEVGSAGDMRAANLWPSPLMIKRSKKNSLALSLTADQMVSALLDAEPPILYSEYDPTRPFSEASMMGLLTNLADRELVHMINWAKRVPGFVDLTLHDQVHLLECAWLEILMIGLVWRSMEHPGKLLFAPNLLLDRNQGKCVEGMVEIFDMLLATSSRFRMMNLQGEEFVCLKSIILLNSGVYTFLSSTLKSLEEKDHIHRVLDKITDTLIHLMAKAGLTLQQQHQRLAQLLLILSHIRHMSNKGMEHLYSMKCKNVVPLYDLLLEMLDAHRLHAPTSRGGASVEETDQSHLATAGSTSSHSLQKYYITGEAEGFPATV
# Tumor necrosis factor (Homo sapiens), sequence (P01375 whole entry, looked up): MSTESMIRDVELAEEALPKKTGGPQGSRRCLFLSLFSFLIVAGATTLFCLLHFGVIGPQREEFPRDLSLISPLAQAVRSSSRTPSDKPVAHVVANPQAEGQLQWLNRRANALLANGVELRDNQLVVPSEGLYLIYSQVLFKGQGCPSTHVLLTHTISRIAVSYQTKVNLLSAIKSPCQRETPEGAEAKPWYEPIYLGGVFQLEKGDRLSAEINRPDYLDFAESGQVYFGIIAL
# Peroxisome proliferator-activated receptor gamma (Homo sapiens), sequence (P37231 whole entry, looked up): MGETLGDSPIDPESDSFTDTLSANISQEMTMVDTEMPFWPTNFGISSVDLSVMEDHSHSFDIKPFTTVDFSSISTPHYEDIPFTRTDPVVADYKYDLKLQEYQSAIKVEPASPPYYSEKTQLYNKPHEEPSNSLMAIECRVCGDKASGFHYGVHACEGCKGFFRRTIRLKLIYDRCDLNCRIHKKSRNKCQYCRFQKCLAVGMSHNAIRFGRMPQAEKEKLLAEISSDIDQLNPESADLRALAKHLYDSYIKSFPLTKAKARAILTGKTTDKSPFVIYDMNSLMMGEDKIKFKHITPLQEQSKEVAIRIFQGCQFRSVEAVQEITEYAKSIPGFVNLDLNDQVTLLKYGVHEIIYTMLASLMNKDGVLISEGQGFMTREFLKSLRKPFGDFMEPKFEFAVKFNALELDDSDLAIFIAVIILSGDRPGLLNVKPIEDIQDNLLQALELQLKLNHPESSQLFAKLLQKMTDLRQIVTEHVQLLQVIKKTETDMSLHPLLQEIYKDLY
# Peroxisome proliferator-activated receptor alpha (Homo sapiens), sequence (Q07869 whole entry, looked up): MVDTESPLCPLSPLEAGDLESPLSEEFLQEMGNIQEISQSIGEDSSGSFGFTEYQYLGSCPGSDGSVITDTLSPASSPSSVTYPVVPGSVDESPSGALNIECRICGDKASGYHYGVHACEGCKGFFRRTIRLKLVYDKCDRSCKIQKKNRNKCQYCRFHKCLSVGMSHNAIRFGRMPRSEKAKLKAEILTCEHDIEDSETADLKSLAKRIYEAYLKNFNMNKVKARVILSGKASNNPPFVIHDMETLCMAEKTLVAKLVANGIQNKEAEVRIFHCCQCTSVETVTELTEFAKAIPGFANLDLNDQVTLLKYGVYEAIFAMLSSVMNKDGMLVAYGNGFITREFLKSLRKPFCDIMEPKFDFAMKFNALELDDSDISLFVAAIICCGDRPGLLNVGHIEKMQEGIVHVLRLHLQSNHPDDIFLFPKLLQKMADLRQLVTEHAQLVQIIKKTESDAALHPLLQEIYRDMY
compound,measurement,setting,value
O=C(Nc1ccccc1)Nc1ccccc1,outcome,[1],inactive
same,outcome,[2],inactive
same,outcome,[3],inactive
same,outcome,[4],inactive
same,outcome,[5],inactive
same,outcome,[6],inactive
same,outcome,[7],inactive
same,outcome,[8],inactive
same,outcome,[9],inactive
same,outcome,[10],inactive
same,outcome,[11],inactive
same,outcome,[12],inactive
same,outcome,[13],inactive
same,outcome,[14],inactive
same,"activity change, negative = inhibition",[15]; at 57.5 µM (top of the series),11.8% (inactive)
same,max response,[15]; measured here: cell count channel max response,-3.21%
same,max response,[15]; measured here: lipid channel max response,11.7%
same,outcome,[16],inactive
same,outcome,[17],inactive
same,max response,[18],-7.95%
same,outcome,[19],inactive
same,outcome,[20],inactive
same,max response,[21],-6.23%
same,outcome,[22],inactive
same,outcome,[23],inactive
same,max response,[24],-7.85%
same,max response,[25],-1.03% (inactive)
same,activity change % (negative = inhibition),[26],-2.58% (inactive)
same,Potency,[27],inactive
same,activation,[28],-2.22% (inactive)
same,activation,[29],0.321% (inactive)
same,Potency,[30],10.6 µM (active)
same,Potency,[31],13.3 µM (active)
same,Potency,[32],inactive
same,Potency,[33],12.6 µM (active)
same,max response,[34],-3.47% (inactive)
same,outcome,[35],inactive
same,outcome,[36],inactive
same,max response,[37],-0.927% (inactive)
same,max response,[38],-16.1% (inactive)
same,Potency,[39],inactive
same,Potency,[40],inactive
